# In the library only some 1.5% were active in any assay of this set; here they are far more common.
# BLM helicase inh: qHTS Assay for Inhibitors of Bloom's syndrome helicase (BLM) | hit rate 0.2% among 350,000 | Potency, µM (doses to about 56.1 µM), actives largely listed as inhibitors | recombinant BLM DNA unwinding, fluorescence dequenching | RecQ-like DNA helicase BLM (Homo sapiens), P54132; note: nearly all actives have a fitted effect of over 35% in size
# PI5P4K alpha inh: qHTS for Inhibitors of phosphatidylinositol 5-phosphate 4-kinase (PI5P4K). max response, %. hit rate 1.2% among 330,000. PI5P4Kalpha enzyme, ADP-Glo luminescence, 60 min; active compounds read low. Phosphatidylinositol 5-phosphate 4-kinase type-2 alpha (Homo sapiens), P48426; active = max response of -50% or lower; inconclusive = between -30% and -50%; inactive = -30% or higher; note: value at the top dose of about 77 µM
# Target sequence (P48426 whole entry, looked up): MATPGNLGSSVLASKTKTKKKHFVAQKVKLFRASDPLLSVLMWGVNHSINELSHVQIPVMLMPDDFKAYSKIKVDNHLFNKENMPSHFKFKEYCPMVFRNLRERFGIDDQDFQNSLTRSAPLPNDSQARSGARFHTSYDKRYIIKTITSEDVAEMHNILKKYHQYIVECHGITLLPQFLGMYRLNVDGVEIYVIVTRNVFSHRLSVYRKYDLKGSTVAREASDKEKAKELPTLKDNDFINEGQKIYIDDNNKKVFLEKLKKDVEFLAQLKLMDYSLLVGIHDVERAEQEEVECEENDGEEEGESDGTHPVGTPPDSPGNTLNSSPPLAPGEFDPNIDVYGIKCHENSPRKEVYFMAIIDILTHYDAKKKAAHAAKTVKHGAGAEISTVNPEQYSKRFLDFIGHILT
#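 ADP-Glo luminescence end-point after a 60 min room-temperature kinase reaction. PI5P4Kalpha and substrate in HEPES pH 7.4 buffer with EGTA, 0.1% CHAPS and 5% DMSO; ATP at 5 microM final.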
# APE1 inh: qHTS Assay for Inhibitors of the Human Apurinic/apyrimidinic Endonuclease 1 (APE1). DNA repair nuclease/redox regulator APEX1 (Homo sapiens), P27695. recombinant APE1, TAMRA/BHQ-2 abasic DNA cleavage fluorescence. Potency, µM (titrated, usually from 65.8 µM), usual class: inhibitors. hit rate 0.35% among 350,000. AID 2517, 2012; note: nearly all actives have a fitted effect of over 55% in size
# Target sequence (P27695 whole entry, looked up): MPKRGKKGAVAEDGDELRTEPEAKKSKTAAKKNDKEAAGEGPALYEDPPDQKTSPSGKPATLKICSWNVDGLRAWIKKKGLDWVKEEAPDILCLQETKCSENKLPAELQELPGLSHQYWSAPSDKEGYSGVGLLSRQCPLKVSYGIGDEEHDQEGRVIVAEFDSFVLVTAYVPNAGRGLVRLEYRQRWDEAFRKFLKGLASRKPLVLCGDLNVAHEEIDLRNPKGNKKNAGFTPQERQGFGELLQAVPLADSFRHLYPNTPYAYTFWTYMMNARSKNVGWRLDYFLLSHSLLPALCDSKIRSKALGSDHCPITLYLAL
#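 Kinetic fluorescence read (525 ex/598 em nm, three reads 60 s apart) of AP-site incision; signal = third minus first read. Enzyme 0.75 nM, dual-labelled THF duplex 50 nM, compound preincubation 15 min RT.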
# FEN1 inh-1: qHTS Assay for the Inhibitors of Human Flap endonuclease 1 (FEN1). Potency, µM (doses to about 114 µM), most hits filed as inhibitors. hit rate 0.35% among 390,000. P39748. AID 588795, 2011. Recombinant FEN1 flap cleavage, fluorescence, 15 min; note: nearly all actives have a fitted effect of over 65% in size
#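 Enzyme 10 nM, 15 min RT preincubation with compound; start with substrate 50 nM final; reads at 0 and 15 min; qHTS titration, four-parameter Hill fit.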
# RECQ1 inh-1: qHTS Assay for Inhibitors of RecQ-Like Dna Helicase 1 (RECQ1). RECQ1 DNA unwinding, red fluorescence kinetic read. ATP-dependent DNA helicase Q1 (Homo sapiens), P46063. Potency, µM (doses to about 57.3 µM), usual class: inhibitors. hit rate 0.54% among 240,000; note: nearly all actives have a fitted effect of over 30% in size
#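 RECQ1T1 50 nM; forked duplex (20 bp + 30-nt ss tails) 200 nM, ATP 2 mM final; pH 8.0, 2 mM MgCl2, 2.5 ug/ml poly(dI-dC); 15 min compound preincubation; discontinuous kinetic read over 2 h at RT.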
# GCN5L2 inh-1: qHTS Assay for Inhibitors of GCN5L2. Potency, µM (titrated, usually from 58.9 µM), usual class: inhibitors. AID 504327, 2011. Histone acetyltransferase KAT2A (Homo sapiens), Q92830. GCN5L2 HAT assay, ThioGlo1 CoA-SH fluorescence. hit rate 0.21% among 390,000
#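 Titration-based screen in which CoA formation is detected via maleimide probe ThioGlo1 (50uM) turning fluorescent on thiol reaction; substrates H3(1-25) 75uM and acetyl-CoA 70uM, GCN5L2 20nM, 20 min incubation at room temperature.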
# RECQ1 conf: Confirmation qHTS Assay for Inhibitors of RecQ-Like Dna Helicase 1 (RECQ1) | shares compounds with RECQ1 inh-1 | RECQ1 helicase DNA unwinding, fluorescence | Potency, µM (top dose mostly 229 µM), actives largely listed as inhibitors | hit rate 28% among 610 | AID 2708, 2010; note: nearly all actives have a fitted effect of over 45% in size
# ADP FP counter: Counterscreen for RECQ1 Inhibitors: ADP Fluorescence Polarization Displacement Assay; shares compounds with RECQ1 inh-1; hit rate 27% among 530; ADP fluorescence polarization displacement counterscreen; Potency, µM (doses to about 228 µM), hits mostly inhibitors; note: nearly all actives have a fitted effect of over 45% in size
# RECQ1 inh-2: Confirmation qHTS Assay for Inhibitors of RecQ-Like Dna Helicase 1 (RECQ1) - Round 2 Cherry Picks. recombinant RECQ1 DNA unwinding, red fluorescence. shares compounds with RECQ1 inh-1. AID 504841, 2011. Potency, µM (highest dose often 119 µM), actives largely listed as inhibitors. hit rate 15% among 1,100; note: nearly all actives have a fitted effect of over 50% in size
# GCN5L2 inh-2: qHTS Assay for Inhibitors of GCN5L2: Hit confirmation; shares compounds with GCN5L2 inh-1; GCN5L2 HAT, ThioGlo1 CoA fluorescence, 20 min; Potency, µM, usual class: inhibitors; hit rate 70% among 140; AID 588347, 2011
# FEN1 inh-2: qHTS Assay for the Inhibitors of FEN1: Confirmatory Assay for Cherry-picked Compounds; AID 720498, 2013; shares compounds with FEN1 inh-1; Potency, µM, most hits filed as inhibitors; FEN1 flap cleavage, TAMRA/BHQ2 fluorogenic DNA substrate; hit rate 79% among 880; note: nearly all actives have a fitted effect of over 60% in size
# A number is an active result; . = inactive; ? = inconclusive; / = no result given; ! = not confirmed by another sample. Unless noted, calls come from the whole dose curve; as a rule, active = well fitted curve in the direction sought with a large enough effect; inconclusive = small, poorly fitted or top-dose-only effect, or another doubt; inactive = no such curve, though single readings can be large; an effect the other way counts as inactive or inconclusive.
SMILES,BLM helicase inh,PI5P4K alpha inh,APE1 inh,FEN1 inh-1,RECQ1 inh-1,GCN5L2 inh-1,others
CN=C=S,/,/,.,/,.,/,
CN(C)C1C(=O)C(C(N)=O)=C(O)[C@@]2(O)C(=O)C3=C(O)c4c(O)cccc4[C@](C)(O)C3C(O)C12 (some centres not stated),.,/,?,/,10µM,.,RECQ1 conf=.;ADP FP counter=7.1µM
O=C1NC(=O)N(Cc2ccccc2)C(=O)/C1=C/c1cnn(-c2ccccc2)c1,.,/,.,/,.,.,
COc1ccc(CN2C(=O)NC(=O)/C(=C/c3ccc([N+](=O)[O-])s3)C2=O)cc1,.,-74.6,?,14.1µM,31.6µM,?,FEN1 inh-2=16.9
Cn1c(CNC(=O)c2ccco2)nnc1SCC(=O)N1c2ccccc2Sc2ccccc21,.,.,.,.,.,?,RECQ1 conf=.;ADP FP counter=.
NCC1O[C@@H](O[C@H]2C(O)C(O[C@@H]3C(O[C@H]4OC(CO)C(O)C(O)C4N)C(N)CC(N)[C@H]3O)O[C@@H]2CO)C(N)C(O)C1O (some centres not stated),.,/,.,/,?,.,
COc1ccccc1N1C(=O)NC(=O)/C(=C/c2ccc([N+](=O)[O-])s2)C1=O,.,-63.3,.,44.7µM,.,.,FEN1 inh-2=10.7
O=C1NC(=O)N(CCC2=CCCCC2)C(=O)/C1=C\c1cccs1,.,?,.,?,.,.,
CC(C)c1ccc(N2C(=O)NC(=O)/C(=C\c3cnc(-c4ccccc4)nc3)C2=O)cc1,.,?,.,.,.,.,
Oc1ccc(Cl)cc1Cl,/,/,.,/,.,/,
NNC(N)=S,/,/,.,/,.,/,
C[C@@H]1CO1,.,/,.,/,.,.,
COc1ccc(N2C(=O)NC(=O)/C(=C/c3ccc([N+](=O)[O-])s3)C2=O)cc1,.,-77.4,?,?,?,.,FEN1 inh-2=19
OCC(Br)(Br)Br,.,/,.,/,.,.,
COc1cccc(N2C(=O)NC(=O)/C(=C/c3ccc([N+](=O)[O-])s3)C2=O)c1,.,?,?,39.8µM,?,.,FEN1 inh-2=15.1
c1ccc(C2N3CCCN23)cc1 (configuration not stated),.,.,.,.,7.9µM,.,RECQ1 conf=.;ADP FP counter=.
N[C@@H](Cc1cc(I)c(O)c(I)c1)C(=O)O,.,-98.0,.,7.94µM,?,?,FEN1 inh-2=60.1
Cc1cc(C(C#N)c2ccc(Cl)cc2)c(Cl)cc1NC(=O)c1cc(I)cc(I)c1O (configuration not stated),?,-55,.,28µM,/,10µM,GCN5L2 inh-2=?
CCn1nc(-c2cccs2)nc2c(=O)n(C)c(=O)nc1-2,1.1µM,.,.,.,3.5µM,.,RECQ1 conf=?;ADP FP counter=.
CC1=C(O)C(=O)[C@@H]2O[C@@H]2C1=O,/,/,.,/,.,.,
O=C(O)c1ccccc1-c1c2cc(Br)c(=O)cc-2oc2[c]([Hg])c(O)c(Br)cc12,16µM,/,25µM,/,25µM,3.2µM!,RECQ1 conf=11µM;ADP FP counter=0.2µM
CCOC(=O)C1CCCN(c2ccc([N+](=O)[O-])c3nonc23)C1 (configuration not stated),.,.,?,?,28µM,.,RECQ1 inh-2=56µM;FEN1 inh-2=67
O=C(c1ccc(CS(=O)(=O)c2ccccc2)o1)N1CCC2(CC1)OCCO2,.,/,?,.,?,.,RECQ1 inh-2=?
CN1C[C@@H](C(=O)N[C@@]2(C)O[C@]3(O)C4CCCN4C(=O)[C@@H](Cc4ccccc4)N3C2=O)C=C2c3cccc4[nH]cc(c34)C[C@@H]21 (some centres not stated),.,/,?,/,?,?,RECQ1 conf=?;ADP FP counter=7.9µM
CCN(CC)c1ccc(CC2C(=O)N(C)C(=O)N(C)C2=O)cc1,.,.,.,.,32µM,.,RECQ1 inh-2=45µM
SMILES,BLM helicase inh,PI5P4K alpha inh,APE1 inh,FEN1 inh-1,RECQ1 inh-1,GCN5L2 inh-1,others
C[C@@H](N)[C@@H](O)c1ccccc1,/,/,.,/,/,/,
CCCCC(C#N)(Cn1cncn1)c1ccc(Cl)cc1 (configuration not stated),.,/,.,/,.,.,
CCNCC,/,/,.,/,.,/,
Cc1cc(C=C(C#N)C#N)ccc1N1CCCC1,.,.,.,?,.,.,FEN1 inh-2=75.7
CCOC(=O)c1ncc2[nH]c3ccc(OCc4ccccc4)cc3c2c1COC,.,/,.,/,.,?,
FC(Cl)(Cl)Cl,/,/,.,/,.,/,
Cc1cc(/C=C2\C(=O)NC(=O)N(Cc3ccccc3)C2=O)c(C)n1C1CC1,.,.,.,.,.,.,
O=C(c1ccc2nc(-c3ccco3)c(-c3ccco3)nc2c1)N1CCC2(CC1)OCCO2,28µM,.,?,.,13µM,.,RECQ1 conf=.;RECQ1 inh-2=.
c1ccc2sc(C3(NCC4CC4)CCCCC3)cc2c1,/,/,.,/,.,.,
C/C=C1/C[C@@H](C)[C@@](C)(O)C(=O)OCC2=CCN3CC[C@@H](OC1=O)[C@@H]23,.,/,?,?,?,/,RECQ1 inh-2=.

# Screening data as filed in PubChem BioAssay.
